Reference: PubChem BioAssay (NCATS)
Values joined by “and” are separate entries in the source; they are usually repeats but may differ in a detail not shown here. Equal entries are not always repeated. Inconclusive results are not listed. A call without a number means that no potency is given here. Active and inactive are the calls of the source. Calls come from the whole dose curve.

Key:
[1] = Cytotoxicity counterscreen for inhibitors of SARS-CoV-2 cell entry (AID 1645845); note: nearly all actives have a fitted effect of over 50% in size
Procedure, shortened: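 After a 15 min room-temperature ATPLite 1step step, luminescence reflected ATP remaining in HEK293-ACE2 cells exposed to compound for 1 h plus 48 h at 37 C, with percent activity set by cell and no-cell controls.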

[2] = Primary qHTS to identify inhibitors of SARS-CoV-2 cell entry (AID 1645846); conditions: activity change, negative = inhibition: at 57.1 µM (top of the series) unless noted; note: nearly all actives have a fitted effect of over 45% in size
Procedure, shortened: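 Luminescence readout (Bright-Glo luciferase) 48 h after pseudoparticle addition. HEK293-ACE2 cells, 1500/well; compound pre-incubation 1 h; Normalized to spike PP and bald PP.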
Potency is the fitted concentration of half-maximal effect.

SMILES: NS(=O)(=O)c1cc2c(cc1Cl)NC(C(Cl)Cl)NS2(=O)=O (stereo not given)
- Potency [1]: inactive
- activity change, negative = inhibition [2]: -2.02% and -6.06%

SMILES: CC(=O)N=c1sc(S(N)(=O)=O)nn1C
- Potency [1]: inactive
- activity change, negative = inhibition [2]: -31.8%

SMILES: CC(CCc1ccccc1)NCC(O)c1ccc(O)c(C(N)=O)c1 (stereo not given)
- Potency [1]: inactive
- activity change, negative = inhibition [2]: -28.2%

SMILES: CCCCCCCCCCCC(=O)[O][Sn]([CH2]CCC)([CH2]CCC)[O]C(=O)CCCCCCCCCCC
- Potency [1]: inactive
- activity change, negative = inhibition [2]: -23.2%

SMILES: NC(=O)c1ccccc1O
- Potency [1]: inactive
- activity change, negative = inhibition [2]: 1.57%

SMILES: COCCCOc1ccnc(CS(=O)c2nc3ccccc3[nH]2)c1C (stereo not given)
- Potency [1]: inactive
- activity change, negative = inhibition [2]: 1.47%

SMILES: Cc1ccccc1C(=O)N1CC/C(=N\OS(=O)(=O)O)c2ccc(Cl)cc21
- Potency [1]: inactive
- Potency [2]: inactive

SMILES: COc1cc(C)c(Cc2cnc(N)nc2N)cc1OC
- Potency [1]: inactive
- Potency [2]: inactive

SMILES: CC(=O)OCC[N+](C)(C)C
- Potency [1]: inactive
- activity change, negative = inhibition [2]: 3.83%

SMILES: C[N+](C)(C)CCOC(N)=O
- Potency [1]: inactive
- Potency [2]: inactive

SMILES: CC[N+](CC)(CC)CCOc1cccc(OCC[N+](CC)(CC)CC)c1OCC[N+](CC)(CC)CC
- Potency [1]: inactive
- Potency [2]: inactive

SMILES: Cc1oc(=O)oc1CN1CCN(c2cc3c(cc2F)c(=O)c(C(=O)O)c2n3C(C)S2)CC1 (stereo not given)
- Potency [1]: inactive
- Potency [2]: inactive

SMILES: O=C(Oc1ccccc1C(=O)O)c1ccccc1O
- Potency [1]: inactive
- activity change, negative = inhibition [2]: -27.2%

SMILES: Cc1c(I)c(=O)n(-c2ccccc2)n1C
- Potency [1]: inactive
- Potency [2]: inactive

SMILES: NS(=O)(=O)c1cc(C2(O)NC(=O)c3ccccc32)ccc1Cl (stereo not given)
- Potency [1]: inactive
- Potency [2]: inactive

SMILES: Cc1ncc(CO)c(CO)c1O
- Potency [1]: inactive
- activity change, negative = inhibition [2]: -1.83%

SMILES: CCCC(=O)OCOC(=O)C1=C(C)NC(C)=C(C(=O)OC)C1c1cccc(Cl)c1Cl (stereo not given)
- Potency [1]: inactive
- Potency [2]: inactive

SMILES: Cc1nnc(NS(=O)(=O)c2ccc(N)cc2)s1
- Potency [1]: inactive
- activity change, negative = inhibition [2]: 4.32% and -12.1%

SMILES: N#C[C@H]1C[C@H]2C[C@@H]2N1C(=O)[C@@H](N)C12CC3CC(CC(O)(C3)C1)C2
- Potency [1]: inactive
- activity change, negative = inhibition [2]: -17.5%

SMILES: COc1cc(NS(=O)(=O)c2ccc(N)cc2)nc(C)n1
- Potency [1]: inactive
- Potency [2]: inactive

SMILES: CCCN1CCCC[C@H]1C(=O)Nc1c(C)cccc1C
- Potency [1]: inactive
- activity change, negative = inhibition [2]: -27.2%

SMILES: CCCCCCCC(=O)OCC(COC(=O)CCCCCCC)OC(=O)CCCCCCC
- Potency [1]: inactive
- Potency [2]: inactive

SMILES: CCc1oc2ccccc2c1C(=O)c1cc(I)c(O)c(I)c1
- Potency [1]: inactive
- activity change, negative = inhibition [2]: -21.9%

SMILES: NCCNCCNCCNCCN
- outcome [1]: inactive [at 11.3 µM]
- activity change, negative = inhibition [2]: 4.56% [at 11.3 µM]

SMILES: Nc1nc(-c2ccccc2)c(Br)c(=O)[nH]1
- Potency [1]: inactive
- Potency [2]: inactive

SMILES: O=c1c(-c2ccc(O)cc2)coc2cc(O)cc(O)c12
- Potency [1]: inactive
- activity change, negative = inhibition [2]: -23.9% [at 114 µM]

SMILES: CN1CCC[C@@H]1c1cccnc1
- Potency [1]: inactive
- Potency [2]: inactive

SMILES: O=C(O)Cc1cccc(-c2cc(CCCCCCc3ccc(O[C@H]4O[C@H](CO)[C@@H](O)[C@H](O)[C@@H]4O)c(-c4cccc(CC(=O)O)c4)c3)ccc2O[C@H]2O[C@H](CO)[C@@H](O)[C@H](O)[C@@H]2O)c1
- activity change, negative = cytotoxicity [1]: 4.02% [at 0.702 µM] (inactive)
- activity change, negative = inhibition [2]: -14.7% [at 0.702 µM]

SMILES: CS(=O)(=O)c1ccc([C@@H](O)[C@@H](CF)NC(=O)C(Cl)Cl)cc1
- Potency [1]: inactive
- activity change, negative = inhibition [2]: -26.1%

SMILES: CCCc1c2oc(C(=O)O)cc(=O)c2cc2c(=O)cc(C(=O)O)n(CC)c12
- Potency [1]: inactive
- activity change, negative = inhibition [2]: -16.5%

SMILES: CN(C)CCOC(=O)C(c1ccccc1)C1(O)CCCC1 (stereo not given)
- Potency [1]: inactive
- activity change, negative = inhibition [2]: 1%

SMILES: NC[C@H]1O[C@H](O[C@H]2[C@H](O[C@@H]3O[C@H](CO)[C@@H](O)[C@H]3O)C(O)[C@H](N)C[C@@H]2N)[C@H](N)[C@@H](O)[C@@H]1O (stereo not given in full)
- outcome [1]: inactive [at 11.3 µM]
- activity change, negative = inhibition [2]: -2.22% [at 11.3 µM]

SMILES: O=C1c2c(O)cccc2Cc2cccc(O)c21
- Potency [1]: inactive
- Potency [2]: inactive

SMILES: CC(=O)NCc1c(I)c(NC(C)=O)c(I)c(C(=O)O)c1I
- Potency [1]: inactive
- Potency [2]: inactive

SMILES: CCCC(=O)O[C@]1(C(=O)CO)CC[C@H]2[C@@H]3CCC4=CC(=O)CC[C@]4(C)[C@H]3[C@@H](O)C[C@@]21C
- Potency [1]: inactive
- activity change, negative = inhibition [2]: -10%

SMILES: CCCNC(C)C(=O)Nc1c(C)csc1C(=O)OC (stereo not given)
- Potency [1]: inactive
- Potency [2]: inactive

SMILES: Cc1cc(C)nc(NS(=O)(=O)c2ccc(N)cc2)n1
- Potency [1]: inactive
- Potency [2]: inactive

SMILES: CCCCC(CC)CNC(=O)CC(C)OC(=O)CCC(=O)O (stereo not given)
- Potency [1]: inactive
- Potency [2]: inactive

SMILES: C[N+](C)(C)CCCCCC[N+](C)(C)C
- Potency [1]: inactive
- activity change, negative = inhibition [2]: -3.21%

SMILES: CC(C)(CO)[C@@H](O)C(=O)NCCCO
- Potency [1]: inactive
- Potency [2]: inactive

SMILES: CO/N=C(/C(=O)N[C@@H]1C(=O)N2C(C(=O)[O-])=C(C[n+]3ccn4ncccc43)CS[C@H]12)c1nsc(N)n1
- Potency [1]: inactive
- Potency [2]: inactive

SMILES: CN=C(NC#N)NCCSCc1nc[nH]c1C
- Potency [1]: inactive
- activity change, negative = inhibition [2]: 4.18%

SMILES: Cc1c(NC(=O)c2cccnc2)c(=O)n(-c2ccccc2)n1C
- Potency [1]: inactive
- Potency [2]: inactive

SMILES: COc1ccc(NS(=O)(=O)c2ccc(N)cc2)nn1
- Potency [1]: inactive
- Potency [2]: inactive

SMILES: OC[C@H]1O[C@@H](n2cnc3c2NC=NC[C@H]3O)C[C@@H]1O
- Potency [1]: inactive
- activity change, negative = inhibition [2]: -15% and -28%

SMILES: O=C(OCc1ccccc1)c1ccccc1
- Potency [1]: inactive
- Potency [2]: inactive

SMILES: O=C(c1ccccc1)C(O)c1ccccc1 (stereo not given)
- Potency [1]: inactive
- Potency [2]: inactive

SMILES: CC(CN(C)C)C(C)(O)Cc1ccc(Cl)cc1 (stereo not given)
- Potency [1]: inactive
- activity change, negative = inhibition [2]: 0.771%

SMILES: C[C@H](NC(CCc1ccccc1)C(=O)O)C(=O)N1CCC[C@H]1C(=O)O (stereo not given in full)
- Potency [1]: inactive
- Potency [2]: inactive

SMILES: CCn1cc(C(=O)O)c(=O)c2cnc(N3CCCC3)nc21
- activity change, negative = cytotoxicity [1]: 1.65% [at 11.3 µM] (inactive)
- activity change, negative = inhibition [2]: 0.588% [at 11.3 µM]

SMILES: NC(=O)c1ncn([C@@H]2O[C@H](CO)[C@@H](O)[C@H]2O)c1O
- Potency [1]: inactive
- Potency [2]: inactive

SMILES: Cc1ccc(-c2ncc(Cl)cc2-c2ccc(S(C)(=O)=O)cc2)cn1
- Potency [1]: inactive
- Potency [2]: inactive

SMILES: CCC(C(=O)NC(=O)NC(C)=O)c1ccccc1 (stereo not given)
- Potency [1]: inactive
- Potency [2]: inactive

SMILES: Nc1nc(Cl)nc2c1ncn2[C@@H]1O[C@H](CO)[C@@H](O)[C@@H]1F
- Potency [1]: inactive
- Potency [2]: 22.4 µM (active)

SMILES: CCOC(=O)c1ccc(O)cc1
- Potency [1]: inactive
- Potency [2]: inactive

SMILES: Cc1nnc(SCC2=C(C(=O)O)N3C(=O)[C@@H](NC(=O)Cn4cnnn4)[C@H]3SC2)s1
- Potency [1]: inactive
- Potency [2]: inactive

SMILES: CO/N=C(/C(=O)N[C@@H]1C(=O)N2C(C(=O)OCOC(=O)C(C)(C)C)=C(C)CS[C@H]12)c1csc(N)n1
- Potency [1]: inactive
- activity change, negative = inhibition [2]: -24.9%

SMILES: C[C@]12CCC(=O)C=C1CC[C@H]1[C@@H]3CC[C@](O)(C(=O)CO)[C@@]3(C)C[C@H](O)[C@@]12F
- Potency [1]: inactive
- activity change, negative = inhibition [2]: -15.9%

SMILES: NS(=O)(=O)c1cc2c(cc1Cl)NC(CC1CCCC1)NS2(=O)=O (stereo not given)
- Potency [1]: inactive
- Potency [2]: inactive

SMILES: COc1cccc(OC)c1C(=O)N[C@@H]1C(=O)N2[C@@H]1SC(C)(C)[C@@H]2C(=O)O
- Potency [1]: inactive
- activity change, negative = inhibition [2]: -19.9%

SMILES: Nc1nc(/C(=C/CC(=O)O)C(=O)N[C@@H]2C(=O)N3C(C(=O)O)=CCS[C@H]23)cs1
- Potency [1]: inactive
- activity change, negative = inhibition [2]: -21.3%

SMILES: CC(=O)Nc1ccc(C(=O)O)cc1
- Potency [1]: inactive
- Potency [2]: inactive

SMILES: CC(C)=CCC/C(C)=C/CO
- Potency [1]: inactive
- activity change, negative = inhibition [2]: 2.42%

SMILES: Cc1onc(-c2ccccc2)c1-c1ccc(S(N)(=O)=O)cc1
- Potency [1]: inactive
- activity change, negative = inhibition [2]: -25.7% and -12.6%

SMILES: Nc1ccc(S(=O)(=O)Nc2ccc(Cl)nn2)cc1
- Potency [1]: inactive
- Potency [2]: inactive

SMILES: CC(C)c1ccc2oc3nc(N)c(C(=O)O)cc3c(=O)c2c1
- Potency [1]: 10 µM (active)
- Potency [2]: inactive

SMILES: OC[C@@H](O)[C@@H](O[C@@H]1O[C@H](CO)[C@H](O)[C@H](O)[C@H]1O)[C@H](O)[C@@H](O)CO
- Potency [1]: inactive
- Potency [2]: inactive

SMILES: CCCCCCCCCCOc1cc2c(=O)c(C(=O)OCC)c[nH]c2cc1OCC
- outcome [1]: inactive [at 5.25 µM]
- activity change, negative = inhibition [2]: -22.6% [at 5.25 µM]

SMILES: Nc1ncn([C@H]2C[C@H](O)[C@@H](CO)O2)c(=O)n1
- Potency [1]: inactive
- activity change, negative = inhibition [2]: -12.8%

SMILES: O=C(OCC1(COC(=O)c2cccnc2)CCCC(COC(=O)c2cccnc2)(COC(=O)c2cccnc2)C1O)c1cccnc1
- Potency [1]: inactive
- activity change, negative = inhibition [2]: -30.1%

SMILES: O=C1O[C@H](CO)[C@@H](O)[C@H](O)[C@H]1O
- Potency [1]: inactive
- activity change, negative = inhibition [2]: -15.4%

SMILES: O=C(COCCOCCOCC(=O)Nc1c(I)cc(I)c(C(=O)O)c1I)Nc1c(I)cc(I)c(C(=O)O)c1I
- Potency [1]: inactive
- Potency [2]: inactive

SMILES: NC(N)=Nc1nc(CSCC/C(N)=N/S(N)(=O)=O)cs1
- Potency [1]: inactive
- Potency [2]: inactive

SMILES: CC(=O)[C@@]1(O)CC[C@H]2[C@@H]3C[C@H](C)C4=CC(=O)C=C[C@]4(C)[C@@]3(F)[C@@H](O)C[C@@]21C
- Potency [1]: inactive
- activity change, negative = inhibition [2]: 1.04%

SMILES: NC[C@H]1O[C@H](O[C@H]2[C@H](O)[C@@H](O[C@H]3O[C@H](CO)[C@@H](O)[C@H](N)[C@H]3O)[C@H](N)C[C@@H]2N)[C@H](O)[C@@H](O)[C@@H]1O
- outcome [1]: inactive [at 5.25 µM]
- activity change, negative = inhibition [2]: -26.4% [at 5.25 µM]
